Where a name gives a salt, the structure may show the parent alone.
Tested on: Drosophila S2 cl14 SmoIP sensor cells
Test: normalized SmoIP GFP fluorescence (untreated unstimulated = 0%, untreated Hh-stimulated = 100%); higher = more Smo activation sensor fluorescence
Settings: compound concentration: 2 uM, 24 h
[1] = stimulation: Hh conditioned medium (+Hh)
[2] = stimulation: mock conditioned medium (-Hh)
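Note: flow cytometry read-out as median GFP intensity of gated cells, compounds added 30 min before Hh-conditioned or mock medium, mock-treated cells serving as unstimulated baseline.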

Row | SMILES | normalized SmoIP GFP fluorescence [1] | normalized SmoIP GFP fluorescence [2]
1 | Cc1nnc(C(=O)NC(C)(C)c2nc(C(=O)NCc3ccc(F)cc3)c(O)c(=O)n2C)o1 [Raltegravir-(MK-0518)] | 111% | -11.7%
2 | CN(C)CCN(Cc1ccccc1)c1ccccn1 [tripelennamine-hydrochloride] | 112% | -3.9%
3 | CCCC(CCC)C(=O)O [Divalproex-sodium] | 134% | -10.4%
4 | C/C(=C\C(=O)Nc1ccccc1C(=O)O)c1ccc2ccccc2c1 | 109% | -2.42%
5 | CC[C@@]1(O)C(=O)OCc2c1cc1n(c2=O)Cc2cc3c(CN(C)C)c(O)ccc3nc2-1 [Topotecan-Hydrochloride] | 110% | 15.7%
6 | COc1cc(-c2ncn(/C=C\C(=O)OC(C)C)n2)cc(C(F)(F)F)c1 | 98.3% | -0.889%
7 | CC(C)(C)c1cnc(CSc2cnc(NC(=O)C3CCNCC3)s2)o1 | 131% | 66%
8 | CNC(=O)c1ccc(N2C(=S)N(c3ccc(C#N)c(C(F)(F)F)c3)C(=O)C2(C)C)cc1F | 113% | 4.03%
9 | O=C(O)c1ccc(C=C2SC(=S)N(c3cccc(C(F)(F)F)c3)C2=O)cc1 [cftrinh-172] | 121% | 2.24%
10 | CC1(C)O[C@@H]2[C@@H](CO[C@@]3(COS(N)(=O)=O)OC(C)(C)O[C@@H]23)O1 [Topiramate] | 114% | 5.45%
11 | Cc1ccc(Sc2ccccc2N2CCNCC2)c(C)c1 | 169% | -11.4%
12 | OCc1ccc(-c2ccc(-c3ccc(CO)s3)o2)s1 | 111% | -2.08%
13 | CC[C@@H](C)Nc1cc(C(=O)N[C@H]2C[C@H]3CC[C@@H](C2)N3c2ccc(C(=O)C3CC3)cn2)c(C)cc1C(N)=O | 150% | 18%
14 | CN1C(=O)C(Cc2c[nH]c3ccccc23)NC1=S (stereo unspecified) [necrostatin-1] | 134% | -16.1%
15 | O=C1NCCc2[nH]c(-c3ccncc3)cc21 | 164% | -0.477%
16 | CCc1cc2c(cc1CC)CC(NC[C@H](O)c1ccc(O)c3[nH]c(=O)ccc13)C2 [indacaterol-maleate] | 107% | -2.82%
17 | COC(=O)[C@H](c1ccccc1Cl)N1CCc2sccc2C1 [Clopidogrel-bisulfate] | 113% | 2.97%
18 | C=C[C@@]1(C)CC(=O)[C@]2(O)[C@@]3(C)[C@@H](O)CCC(C)(C)[C@@H]3[C@H](O)[C@H](OC(C)=O)[C@@]2(C)O1 [forskolin] | 137% | -10%
19 | CN1CCc2c(c3ccccc3n2Cc2ccc(C(=O)NO)cc2)C1 [tubastatin-a-hcl] | 101% | -1.83%
20 | C[C@@H](c1ncncc1F)[C@](O)(Cn1cncn1)c1ccc(F)cc1F [Voriconazole] | 101% | 1.57%
21 | CC[C@H](CO)Nc1nc(NCc2ccccc2)c2ncn(C(C)C)c2n1 [Roscovitine] | 121% | 5.12%
22 | CS(=O)(=O)CCNCc1ccc(-c2ccc3ncnc(Nc4ccc(OCc5cccc(F)c5)c(Cl)c4)c3c2)o1 [Lapatinib-Ditosylate] | 253% | 9%
23 | N=C(N)NC(=N)NCCc1ccccc1 [Phenformin-hydrochloride] | 151% | -9.04%
24 | Nc1ncnc2c1c(-c1cccc(OCc3ccccc3)c1)cn2C1CC(CN2CCCC2)C1 (stereo unspecified) | 117% | 5.45%

Row | SMILES | normalized SmoIP GFP fluorescence [1] | normalized SmoIP GFP fluorescence [2]
25 | COc1cccc(Nc2c(C(N)=O)cnc3c(C)cc(S(=O)(=O)c4cccc(C(=O)N(C)C)c4)cc23)c1 | 111% | -16.1%
26 | CCCNC(=O)Nc1ccc(Oc2ncnc3cc(OC)c(OC)cc23)cc1Cl | 105% | -6.51%
27 | C[C@@H]1COC(Nc2ccc3ncnc(Nc4ccc(OCc5nccs5)c(Cl)c4)c3c2)=N1 | 108% | -17.2%
28 | CC(=O)O[C@]1(C(C)=O)CC[C@H]2[C@@H]3C=C(Cl)C4=CC(=O)[C@@H]5C[C@@H]5[C@]4(C)[C@H]3CC[C@@]21C [cyproterone-acetate] | 142% | -6.79%
29 | CCNC(=O)[C@H]1O[C@@H](n2cnc3c(N)nc(NCCc4ccc(CCC(=O)O)cc4)nc32)[C@H](O)[C@@H]1O | 148% | -8.77%
30 | CCOC(=O)c1ccc(OC(=O)CCCCCNC(=N)N)cc1 [gabexate-mesylate] | 120% | -12.6%
31 | Cc1ccc(N(CC2=NCCN2)c2cccc(O)c2)cc1 [phentolamine-mesilate] | 128% | -15.3%
32 | C[C@H](Nc1ncnc2nc[nH]c12)c1cc2cccc(Cl)c2c(=O)n1-c1ccccc1 | 98% | -4.24%
33 | CC(C)(C)C#Cc1cc(N(C(=O)[C@H]2CC[C@H](C)CC2)[C@H]2CC[C@H](O)CC2)c(C(=O)O)s1 | 118% | 10.4%
34 | Nc1nc(Nc2ccc(S(N)(=O)=O)cc2)nn1C(=O)c1c(F)cccc1F | 205% | 67.9%
35 | O=C(Nc1ccc(S(=O)(=O)Nc2ccccc2Cl)c(Cl)c1)c1ccccn1 | 131% | 3.4%
36 | CN1C2CCCC1CC(NC(=O)c1nn(C)c3ccccc13)C2 (stereo unspecified) [Granisetron-Hydrochloride] | 103% | 3.72%
37 | Nc1cc(F)ccc1NC(=O)/C=C/c1cnn(C/C=C/c2ccccc2)c1 [rgfp966] | 112% | -0.775%
38 | C=CC(=O)Nc1cccc(Nc2nc(Nc3ccc(OCCOC)cc3)ncc2F)c1 | 116% | -2.31%
39 | O=c1sn(-c2cccc3ccccc23)c(=O)n1Cc1ccccc1 [tideglusib] | 101% | -0.264%
40 | CCOC(=O)CCNc1cc(N2CCc3ccccc3CC2)nc(-c2ccccn2)n1 | 116% | -2.48%
41 | CN(C)CCOc1ccc(-c2nc(-c3ccncc3)c(-c3ccc4c(c3)CC/C4=N\O)[nH]2)cc1 | 114% | 4.48%
42 | CC(C)[C@H](O)C(=O)N[C@@H](C)C(=O)N[C@@H]1C(=O)N(C)CCc2ccccc21 | 98.8% | 13.8%
43 | CCOC(=O)c1ccc(NC2CCCCC2)c(N)c1 [ferrostatin-1-fer-1] | 116% | -3.05%
44 | CN(C)CCC=C1c2ccccc2CCc2ccccc21 [amitriptyline-hydrochloride] | 104% | -3.27%
45 | CC(C)c1cc(-c2ccc(F)c3ccccc23)nc(N)n1 | 144% | -7.78%
46 | Cc1ccc(C(=O)NCCCCCC(=O)Nc2ccccc2N)cc1 [rg2833-rgfp109] | 101% | -3.05%
47 | O=C(Nc1cccc2cccnc12)c1ccc(N2C(=O)[C@@H]3[C@H](C2=O)[C@@H]2C=C[C@H]3C2)cc1 [iwr-1-endo] | 114% | -4.92%
48 | COc1cc(NC(=O)c2ccc(-c3ccc(Cl)cc3)o2)cc(OC)c1 | 115% | -1.97%

— the supplement of paper PMC5662767
